# Test results: the supplement of paper PMC6555819
# What was measured:
# Experiment in all cases: PBM binding z-score (relative to random genomic background probes); higher = stronger binding; sequences stand for … in GC…GCGATTGACAGCGTAGAATGAAGG
# [1] = system: FXR:RXRa (NR concentration 270 nM, RXRa partner concentration 90 nM)
# Summary of the method: (§1)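 Scanned fluorescence from custom Agilent 4×180K protein-binding microarrays was regression-normalized. Binding z-scores use random background probes as reference. Ligand-free nuclear receptor dimers were incubated on the arrays for 1 h and detected with antibodies against each partner (one per run).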
# [2] = system: LXRa:RXRa (NR concentration 270 nM, RXRa partner concentration 90 nM)
# Summary of the method: as §1
# [3] = system: LXRa homodimer (NR concentration 270 nM)
# Summary of the method: as §1
# [4] = system: LXRb:RXRa (NR concentration 270 nM, RXRa partner concentration 90 nM)
# Summary of the method: as §1
# [5] = system: LXRb homodimer (NR concentration 270 nM)
# Summary of the method: as §1
# [6] = system: PPARa:RXRa (NR concentration 270 nM, RXRa partner concentration 90 nM)
# Summary of the method: as §1
# [7] = system: PPARg:RXRa (NR concentration 180 nM, RXRa partner concentration 90 nM)
# Summary of the method: as §1
# [8] = system: PPARg:RXRa 270nM:90nM, anti-RXR (NR concentration 270 nM, RXRa partner concentration 90 nM)
# Summary of the method: as §1
# [9] = system: PPARg:RXRa 30nM:10nM, anti-RXR (NR concentration 30 nM, RXRa partner concentration 10 nM)
# Summary of the method: as §1
# [10] = system: PPARg:RXRa 90nM:30nM, anti-RXR (NR concentration 90 nM, RXRa partner concentration 30 nM)
# Summary of the method: as §1
# [11] = system: PPARg:RXRa DBDmut IVT, anti-RXR (DBD mutation: RXRa K156A/R161A, NR concentration 270 nM, RXRa partner concentration 90 nM)
# Summary of the method: as §1
# [12] = system: PPARg:RXRa IVT, anti-PPARg (NR concentration 270 nM, RXRa partner concentration 90 nM)
# Summary of the method: as §1
# [13] = system: PPARg DBDmut:RXRa IVT, anti-PPARg (DBD mutation: PPARg1 K132A/R137A, NR concentration 270 nM, RXRa partner concentration 90 nM)
# Summary of the method: as §1
# [14] = system: PPARg DBDmut IVT, anti-PPARg (DBD mutation: PPARg1 K132A/R137A, NR concentration 270 nM)
# Summary of the method: as §1
# [15] = system: PPARg homodimer (NR concentration 180 nM)
# Summary of the method: as §1
# [16] = system: PXR:RXRa (NR concentration 270 nM, RXRa partner concentration 90 nM)
# Summary of the method: as §1
# [17] = system: PXR homodimer (NR concentration 270 nM)
# Summary of the method: as §1
# [18] = system: RARa:RXR (NR concentration 270 nM, RXRa partner concentration 90 nM)
# Summary of the method: as §1
# [19] = system: RARa homodimer (NR concentration 270 nM)
# Summary of the method: as §1
# [20] = system: RARb:RXRa (NR concentration 270 nM, RXRa partner concentration 90 nM)
# Summary of the method: as §1
Sequence,PBM binding z-score [1],PBM binding z-score [2],PBM binding z-score [3],PBM binding z-score [4],PBM binding z-score [5],PBM binding z-score [6],PBM binding z-score [7],PBM binding z-score [8],PBM binding z-score [9],PBM binding z-score [10],PBM binding z-score [11],PBM binding z-score [12],PBM binding z-score [13],PBM binding z-score [14],PBM binding z-score [15],PBM binding z-score [16],PBM binding z-score [17],PBM binding z-score [18],PBM binding z-score [19],PBM binding z-score [20]
GCTATTAGTTGAAAGCGCAACCGAATGATTCTCG,-0.0843,-0.353,0.0981,-0.318,-0.315,-0.41,0.157,-0.0229,0.0302,-0.22,0.316,-0.176,-0.265,-0.6,0.252,-0.405,-0.357,-0.564,-0.0512,-0.343
TCATATAGGCAAATGCTAGGTGAAAGTCCGATCT,0.729,0.526,-0.00307,0.0683,-0.278,0.735,0.411,1.55,3.12,2.14,2.29,0.809,0.452,0.623,0.286,0.34,0.108,0.528,0.507,0.0925
GATAGAGGGTCAAGGCCAGAGTACGCGTATTGAT,5.49,3.11,-0.2,2.76,-0.344,4.99,4.72,4.24,1.61,4.04,2.88,3.71,0.404,0.208,1.98,2.84,0.414,3.34,0.0585,4.12
CAAACTAGGTCACGAAAGGCCAAAGTCGAATGAC,5.15,6.02,1.03,4.03,0.629,5.58,9.27,7.42,5.71,7.41,8.35,9.09,5.28,3.96,2.99,4.77,0.402,3.68,0.983,4.56
ACTCGCAGGCCAAGTTTGGGTCACTCAAACAAAG,0.277,0.222,-0.578,0.571,-0.644,1.39,-0.313,0.179,-0.845,-0.263,0.227,0.485,-0.206,-0.189,0.897,0.84,-0.477,1.47,-0.257,1.89
AAAGACAGGTGAGTGAAGGTAACTCAGCTGGACG,0.449,0.399,-0.509,-0.0849,-0.324,0.472,0.63,0.239,-0.273,0.0365,0.772,0.948,0.86,-0.373,0.59,-0.0597,0.232,0.219,0.262,0.715
TCTTGTAGATCAACAGGAGGTTAAGAGAGATCGA,-0.193,1.14,-0.121,0.527,-0.544,1.3,0.126,1.38,2.38,1.73,1.53,0.53,0.135,-0.105,-0.206,0.838,-0.445,0.613,-0.275,0.493
TTACCAAGGTTAAGGTCGTTGATCCCTCTGTAGA,4.22,4.15,0.608,2.66,-0.123,3.38,1.85,3.34,1.44,2.99,0.95,2.15,0.246,0.342,1.05,3.04,1.3,3.04,-0.0492,3.04
CCTAGTTGGTCAAGATCACACACGCTATAGGTAC,0.117,0.306,0.456,0.468,0.508,0.119,1.18,0.452,0.398,0.0188,1.36,1.04,0.47,1.08,1.14,0.0789,0.685,-0.0472,1.56,1.03
ATATGTAGGTGAGCTGGGGTCATTCAGACTAGGC,4.23,3.62,0.762,4.15,0.598,5.85,7.13,5.75,3.65,5.74,7.57,7.41,3.98,2.99,1.94,6.35,3.01,5.85,0.796,3.08
CCGAGTAGGTTATGGGGCATTTAGGCAACGGTGA,0.297,0.407,0.011,0.603,-0.473,2.22,3.51,4.47,2.4,4.37,3.07,3.53,-0.425,-0.513,2.12,-0.00225,-0.192,0.292,0.0296,0.919
CATACTAGGTCAAGAGGTCAAAGTCCGCTTCCCG,7.24,6.42,7.38,5.6,2.49,6.35,8.96,7.68,5.59,7.65,7.37,7.69,4.46,2.98,5.59,6.4,2.53,7.53,3.07,5.67
CCTGCTAGGTCAATGGTCAGCTAGAGCAGCTCGC,2.73,1.95,-0.206,1.03,-0.0711,3.04,4.26,5.05,2.14,4.51,4.03,3.86,-0.82,-0.691,1.03,0.552,-0.638,1.5,-0.363,3.71
TAGCCTAGGTCATTCAGGGGCCCGTATAGAAAGC,4.76,3.93,0.791,2.54,0.963,3.52,1.99,2.34,0.359,1.44,1.73,2.64,0.467,0.786,1.25,2.01,-0.334,2.84,-0.527,3.47
TTACCAAGGTGAAGGTCGTCGATCCCTCTGTAGA,1.32,1.01,-0.48,1.09,-0.788,2.6,3.62,4.16,2.47,4.28,1.94,3.33,0.0568,0.108,0.887,1.24,-0.288,1.64,-0.604,2.36
CCAGACTGGTGAAAGGTAACTCAGTCTGGTACGC,-0.45,-0.241,-0.759,-0.0625,-0.842,1.46,2.67,3.83,1.66,3.26,0.00689,0.829,-0.709,-0.951,0.201,-0.0709,-0.492,0.039,-0.414,0.363
TCGAGTAAGTTACCAATGGGGCATTCAGCTTTCT,-0.407,-0.177,-0.53,0.203,-0.792,0.13,-0.296,0.61,0.958,0.917,0.719,-0.101,-0.374,-1.05,-0.441,0.0133,-0.765,0.11,-0.447,-0.0716
CGAACTTGGTCAGAACAGGACAGTGAAGGATGAT,-0.314,-0.426,-0.321,-0.516,-0.663,-0.129,0.567,-0.142,-0.0842,-0.55,-0.158,0.0276,0.221,-0.53,-0.163,-0.41,0.0699,0.0937,-0.39,0.542
CGTCCAAGGTCATAGGAGGTCAGTCAAGACAGAT,7.64,7.59,5.22,6.59,0.88,5.87,5.47,5.75,2.45,4.47,3.31,4.37,0.231,0.0229,4.04,6.74,4.16,5.99,1.15,5.37
ACTAGCCGGCCAAGTTTGGGTCACTCAAACAAAG,0.307,0.194,-0.183,0.789,-0.664,1.32,-0.0659,-0.198,-1.03,-0.301,-0.561,0.67,-0.942,-0.912,0.449,0.729,-0.476,1.25,-0.454,1.5
TCTGCTAGTTCAACGATGGTCAGCTAATCTGCTA,0.141,0.175,-0.555,-0.303,-0.648,0.264,-0.456,0.558,1.26,0.99,0.463,-0.112,-0.479,-0.339,-1.27,0.51,-0.0476,0.475,-1.49,1.55
CTACCAAGTTGAACAAGGTCGTTGATTACTATTC,1.16,1.41,0.853,1.91,0.134,1.73,0.0728,0.171,0.12,0.362,0.743,0.688,0.967,0.704,1.45,2.65,4.18,1.96,1.44,1.29
CCTGCAAGGTCATGGTCAGCTAATCTACAGTATG,6.95,5.02,0.64,4.16,0.00573,5.68,4.66,5.14,2.07,3.51,2.84,3.3,1.03,1.64,3.29,4.62,0.377,5.57,1.03,5.04
CGTCAAAGTTCAAATAAGGTAACGTAAAGCACGC,7.39,6.55,4.89,4.17,3.25,4.95,4.86,5.6,2.25,4.67,0.597,2.21,0.83,1.03,4.04,5.39,5.14,4.21,2.53,5.08
TCATATGGGTAAACAGGTGAAAGTCCGTAAGTTA,0.13,0.314,-0.0837,0.449,-0.731,1.85,2.04,2.98,2.52,2.89,4.06,3.99,0.27,0.486,0.322,0.505,0.00205,0.571,-0.0494,0.316
GCTCGGAGGACAAGGTCAGTGCTTTGTCCGTAGA,1.54,1.23,-0.17,1.09,-0.53,1.94,0.00556,1.33,-0.784,0.326,-0.0896,0.926,-1.08,-0.85,0.917,1.43,-0.565,1.37,-1.15,3.46
